Bioassay records deposited in PubChem by National Center for Advancing Translational Sciences (NCATS).
VP16 counter: inhibits Gal4-VP16 luciferase reporter, ROR gamma counter-screen; Drosophila S2 Gal4-VP16 UAS-luciferase, luminescence, 20 h; 310,000 tested, 3.5% active; Potency, µM (doses to about 53.6 µM), without a hit: at the highest dose activity, negative = inhibition, most hits filed as inhibitors;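 note: Gal4-VP16 expression switched on by copper sulfate through the metallothionein promoter; nearly all actives have a fitted effect of over 50% in size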
Sfp inh: Sfp phosphopantetheinyl transferase inhibition. Potency, µM, without a hit: largest response in the series, negative = inhibition, hits mostly inhibitors. 310,000 tested, 3.5% active. Biochemical Sfp PPTase activity, qHTS. Q9F4F7;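 note: the enzyme is Sfp with the accession as filed and its product quenches rhodamine fluorescence; 0% = enzyme reaction without inhibitor and -100% = no enzyme wells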
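Compounds were incubated with enzyme (final 15 nM) for 15 min at room temperature before substrate addition started the reaction. Fluorescence at 525 nm excitation, 598 nm emission was recorded immediately and after 30 minutes.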
RORgamma inh: blocks mouse ROR gamma transcriptional activity | P51450 | Drosophila S2 Gal4-RORgamma UAS-luciferase reporter, 20 h | Potency, µM (top dose mostly 53.6 µM), for the others: at the top dose activity change, negative = inhibition, usual class: inhibitors | 310,000 tested, 5.4% active | AID 2551; note: nearly all actives have a fitted effect of over 60% in size
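Stably transfected Drosophila Schneider cells are the test system, with ROR gamma fused to Gal4 and luciferase under UAS control; luminescence is read after 20 hr of 700 uM copper sulfate induction at ambient temperature.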
ALDH1A1 block: blocks purified human ALDH1A1 activity. AID 1030. P00352. Potency, µM (series often up to 75.3 µM), for the others: at the top dose activity, negative = inhibition, most hits filed as inhibitors. Purified ALDH1A1, NADH fluorescence, propionaldehyde substrate. 220,000 tested, 7.3% active; active = well fitted inhibition curve with a large enough effect, not every such curve was filed as active; inconclusive = small, poorly fitted or top-dose-only effect, or another doubt; inactive = no such curve, though single readings can be large or run the other way;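 note: plate controls were no enzyme wells and a reference inhibitor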
Target sequence (P00352 whole entry, looked up): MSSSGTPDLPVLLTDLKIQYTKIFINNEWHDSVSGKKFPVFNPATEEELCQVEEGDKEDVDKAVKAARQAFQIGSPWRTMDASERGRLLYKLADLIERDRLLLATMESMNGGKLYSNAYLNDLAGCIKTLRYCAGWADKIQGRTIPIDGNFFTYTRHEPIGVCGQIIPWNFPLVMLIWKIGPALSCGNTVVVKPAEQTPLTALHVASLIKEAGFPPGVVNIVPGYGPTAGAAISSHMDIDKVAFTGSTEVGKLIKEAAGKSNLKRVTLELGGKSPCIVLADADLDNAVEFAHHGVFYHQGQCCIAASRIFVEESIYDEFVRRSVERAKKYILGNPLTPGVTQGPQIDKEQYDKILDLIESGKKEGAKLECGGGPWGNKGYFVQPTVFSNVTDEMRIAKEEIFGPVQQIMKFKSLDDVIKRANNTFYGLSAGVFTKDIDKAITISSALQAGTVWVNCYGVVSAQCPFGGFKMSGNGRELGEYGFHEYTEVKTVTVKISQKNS
PLK1 PBD inh: blocks phosphopeptide binding to human PLK1 polo-box domain. P53350. AID 720504. Potency, µM, for inactives: max response, negative = inhibition, most hits filed as inhibitors. 360,000 tested, 2.8% active. Plk1 PBD binding of FITC phosphopeptide, fluorescence polarization; note: series mostly up to about 57 µM; nearly all actives have a fitted effect of over 65% in size
An asterisk follows results filed as active; ? = inconclusive; . = no result shown; [ ] = dose if it differs, or a comment. Rows were chosen to be rich in hits. Some 12% of all compounds tested hit in one or more screens of this group. Unless noted, calls come from the whole dose curve; as a rule, active = well fitted curve in the direction sought with a large enough effect; inconclusive = small, poorly fitted or top-dose-only effect, or another doubt; inactive = no such curve, though single readings can be large; an effect the other way counts as inactive or inconclusive. Unless noted, % is set by controls: 0 for no effect and ±100 for the full control effect; potency is the fitted concentration of half-maximal effect.

SMILES	VP16 counter	Sfp inh	RORgamma inh	ALDH1A1 block	PLK1 PBD inh
O=C(CCCN1C(=O)/C(=C/c2ccccc2)SC1=S)Nc1cccc(O)c1	7.1µM*	0%	?	9%	-4%
O=C(c1cc([N+](=O)[O-])ccc1N1CCCC1)N1CCCCC1	17%	20%	-3%	-1%	-1%
CCOC(=S)SCC(=O)Nc1nccs1	?	71µM*	-14%	?	-24%
COc1ccc(C(=O)Nc2ccnn2C2CCN(Cc3cnn(C)c3)CC2)cc1	-9%	5%	0%	.	27µM*
CC1CCc2nc(NC(=O)c3ccc(N4C(=O)CCC4=O)cc3)sc2C1 (stereo not drawn)	4%	4%	-9%	.	-4%
COc1ccc(CNC(=O)CCNC(=O)N2CCn3c2nc2ccccc23)cc1	-12%	0%	-2%	.	24µM*
O=C(Nc1nc2cc3c(cc2s1)OCCO3)c1ccco1	6.3µM*	-4%	2.5µM*	.	1%
Cc1onc(-c2c(F)cccc2Cl)c1C(=O)N1CCCC1	.	.	.	.	-6%
CS(=O)(=O)N1CCN(c2ccccc2NC(=O)c2ccc(Br)o2)CC1	-9%	4%	4%	3.2µM*	-7%
COc1ccccc1-c1nccc(NCc2cccnc2)n1	-10%	?	15%	?	.
COc1ccc(-n2c(Cc3cccn3C)nnc2SCC(=O)Nc2cccc(NC(C)=O)c2)cc1	-1%	-8%	15%	?	-1%
c1cc[n+](CCC[n+]2ccccc2)cc1	-3%	9%	10%	.	-6%
COc1cc(OC)c2c(-c3ccccc3)cc(=O)oc2c1	7%	6%	-11%	14µM*	-15%
Clc1cnc(N/N=C/c2cccs2)c(Cl)c1	?	-11%	7.9µM*	7%	-9%
CSc1nsc(/C=C/Nc2ccc(C)cc2)c1C#N	-11%	-1%	?	7.5µM*	9%
CC(=O)OC[C@@H]1O[C@H](C/C=N\O[C@@H](C)c2cn([C@H](CO)Cc3ccccc3)nn2)C=C[C@@H]1OC(C)=O	8%[10 µM]	5%	1%[10 µM]	11%[13.5 µM]	.
Cc1nc(NC2CCCCC2)c2nc(-c3ccccc3)n(CCCN3CCOCC3)c2n1	6%	13%	-18%	?	.
CC1CCC(C(C)C)C2=C1C(C#N)(C#N)C(C#N)(C#N)C(c1ccccc1)N2 (stereo not drawn)	?	?	?	10µM*	?
Cc1cc2c(c(C)c1Cl)C(c1ccc3c(c1)OCO3)CC(O)(c1ccccc1)O2 (stereo not drawn)	?	24%	46%	.	.
COc1ccc(N2CCN(C(=S)Nc3cccc(OC)c3)CC2)cc1	-19%	8%	44%[1.91 µM]	.	-3%
CC(=O)c1c(C)[nH]c(C(=O)N(C)C(c2ccccc2)c2ccccc2)c1C	-14%	-1%	9%	18µM*	-9%
CN(C)c1ccc(C=C(C#N)C(=O)c2ccccc2)cc1Br	.	.	.	.	0.84µM*
Cc1cc2c(=O)n(Cc3ccco3)c(SCC(=O)NCc3ccco3)nc2s1	4%	-12%	-37%	7.9µM*	-19%
N=C(N)c1ccc(N2CCN(C3CCN(CC(=O)O)CC3)CC2)cc1	3%	12%	9%	-3%	.
COCCNCC(=O)Nc1ccccc1Sc1ccccc1	8%	56µM*	-21%	?	-12%
Cc1cccc(-c2c(O)cc(=O)[nH]c2Cl)c1	-11%	?	31%	10%	-15%
CC(/C=N/n1c(-c2cccnc2)n[nH]c1=S)=C\c1ccccc1	?	?	?	?	-18%
O=C(Oc1cccccc1=O)c1ccccc1	?	25µM*	10µM*	-2%	-26%
Cc1ccc2c(c1)C1CN(C)CCC1N2C(=S)NC(=O)c1ccc(Br)cc1 (stereo not drawn)	-73%	-3%	0.11µM*	14µM*	-35%
COc1ccc2oc3cc(NCCN(C)C)ccc3c(=O)c2c1	.	.	.	.	-3%
